# This excerpt belongs to a sample that is enriched for hits.
# DRV1 agonist – qHTS for Agonists of Human Resolvin D1 Receptor DRV1; 48,000 tested, 2.5% active; AID 1346428, 2018; activation, % at 76.9 µM; CHO-K1 GPR32 beta-arrestin PathHunter luminescence, 90 min; zero percent set by DMSO-only wells;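 active = activation of at least 60% and not above a set upper limit, about 1 call in 100 departs from these limits; inconclusive = activation of 40% to 60%, or above that upper limit; inactive = activation under 40%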; also: 0% is about no effect
# Target sequence (O75388 whole entry, looked up): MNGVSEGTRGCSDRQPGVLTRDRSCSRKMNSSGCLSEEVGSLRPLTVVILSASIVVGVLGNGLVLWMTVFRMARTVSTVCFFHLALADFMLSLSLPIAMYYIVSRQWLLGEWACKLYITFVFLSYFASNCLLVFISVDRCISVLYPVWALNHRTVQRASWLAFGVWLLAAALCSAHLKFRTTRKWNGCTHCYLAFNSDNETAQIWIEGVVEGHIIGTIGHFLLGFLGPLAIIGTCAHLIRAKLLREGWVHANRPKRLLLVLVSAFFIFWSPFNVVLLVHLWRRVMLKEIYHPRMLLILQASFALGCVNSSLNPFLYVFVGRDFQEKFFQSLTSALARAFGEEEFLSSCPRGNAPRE
#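 Cells are plated overnight, treated with compounds in DMSO for 90 minutes at 37 °C, and developed with PathHunter detection reagent for 1 hour before luminescence is read; signal reflects beta-arrestin binding to GPR32 in engineered CHO-K1 cells.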
# UDG counterscr – Primary qHTS assay for inhibitors of Activation Induced Cytidine Deaminase (AID): UDG Counterscreen signal; Uracil-DNA glycosylase; FRET deamination/UDG coupled assay, UDG read, 4 h; Potency, µM (doses to about 115 µM), inactives show top-dose activity change, negative = inhibition, usual class: inhibitors; 91,000 tested, 0.14% active; AID 1347430, 2020; also: potency is read from the fitted curve at half-maximal effect; % is scaled to controls: 0 for no effect and ±100 for the full control effect; nearly all actives have a fitted effect of over 65% in size
# AID inhibitor – Primary qHTS assay for inhibitors of Activation Induced Cytidine Deaminase (AID): AID signal; 91,000 tested, 0.32% active; Single-stranded DNA cytosine deaminase (Homo sapiens), Q9GZX7; Potency, µM (series often up to 115 µM), actives largely listed as inhibitors; AID deamination FRET fluorescence, UDG-coupled, 4 h; AID 1347428, 2020; also: potency is read from the fitted curve at half-maximal effect; % is scaled to controls: 0 for no effect and ±100 for the full control effect; nearly all actives have a fitted effect of over 25% in size
# Target sequence (Q9GZX7 whole entry, looked up): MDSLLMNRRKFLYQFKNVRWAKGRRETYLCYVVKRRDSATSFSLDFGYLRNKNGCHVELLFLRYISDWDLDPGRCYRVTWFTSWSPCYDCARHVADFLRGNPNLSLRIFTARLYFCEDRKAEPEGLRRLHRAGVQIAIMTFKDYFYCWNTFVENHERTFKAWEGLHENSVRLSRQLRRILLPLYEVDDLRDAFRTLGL
# Active calls of the source: *; i = inactive; u = inconclusive; x = no result shown; ! = not confirmed by another sample; [ ] = dose if it differs, or a comment. Unless noted, calls follow the shape of the dose curve; as a rule, active = well fitted curve in the direction sought with a large enough effect; inconclusive = small, poorly fitted or top-dose-only effect, or another doubt; inactive = no such curve, though single readings can be large; an effect the other way counts as inactive or inconclusive.
SMILES,DRV1 agonist,UDG counterscr,AID inhibitor
Cc1cccc(Cn2c(-n3nc(C)c(C)c3C)nc3c2c(=O)[nH]c(=O)n3C)c1,x,-3.6%,i
CCOc1cccc2c(C)nc(Nc3nc(C)c(CC)c(=O)[nH]3)nc12,x,-7.3%,50.1µM*
CC(C)c1ccc(C2=CC(c3cccc(Cl)c3)n3c(nc4ccccc43)N2)cc1 (configuration not stated),47.1,0.9%,i
Oc1c(I)cc(I)c2cccnc12,-44.8,x,x
O=C(COc1coc(CN2CCCCC2)cc1=O)NCc1ccccc1Cl,x,2.3%,i
COc1cc(NC(=O)N2CCC3(CC2)Nc2cc(F)ccc2-n2cccc23)cc(OC)c1OC,-8.5,u,u
Cc1ccc(C(=O)Nc2sc3c(c2C(=O)NCc2ccco2)CCC(C(C)(C)C)C3)cc1 (configuration not stated),6.6,1.8%,i
Cc1ccc(-c2n[nH]c3c2C(c2cccc(O)c2)N(c2ccc(C(=O)O)cc2)C3=O)cc1 (configuration not stated),-19.7,-0.6%,u
COc1ccc(CNC(=O)c2cnc3sc(N4CCCC4)nn3c2=O)cc1OC,6.9,-8.7%,i
COc1cccc(-n2c(C)c(C)c3c2ncn2nc(-c4cccs4)nc32)c1,x,-3.2%,i
CCCn1ccc2c(OCC(=O)Nc3ccc(F)cc3F)cccc2c1=O,u,55.4%,i
CCCC(C)NC(=O)NC(C)c1cccc(Cl)c1 (configuration not stated),x,-4.1%,i
Cn1c(=O)n(C)c2cc(N3CCCC3)c(NC(=O)Nc3ccccc3)cc21,39.5,-7.6%,u
CCN1CCN(c2ncnc3c2cnn3-c2cc(Cl)ccc2C)CC1,20.7,-14.6%,i
O=C1c2[nH]nc(-c3ccc(Br)cc3)c2C(c2cccc(O)c2)N1c1ccc(Cl)cc1 (configuration not stated),95.7*,2.4%,i
CCOc1ccc(-c2nc(CSCC(=O)N3CCN(c4cccc(C(F)(F)F)c4)CC3)c(C)o2)cc1,-25.5,28.6%,31.6µM*
CCOC(=O)N1CCc2c(sc3c2c(=O)n(-c2ccc(CC)cc2)c(=O)n3Cc2cccc(Cl)c2)C1,-13.8,-5.3%[57.5 µM],i
O=Cc1cccn1-c1ccc(Cl)cc1Cl,x,-9.9%,i
CCC(=O)Nc1ccc2nc(SCCOc3cccc(C)c3)sc2c1,85.9*,-13.3%,i
CC(=O)c1ccc(S(=O)(=O)N2CCN(C(=O)c3cc(C)n(C(C)C)c3C)CC2)cc1,x,7.6%,i
CC(=O)Nc1ccc(S(=O)(=O)NCC2CCC(C(=O)NCc3ccccc3Cl)CC2)cc1 (configuration not stated),-4.0,-7.6%,i
Cc1nc(-c2ccc(F)cc2)sc1CCNC(=O)c1ccc(OC(C)C)cc1,-10.3,u,u
Cc1cccc(Cn2c(NCCc3ccccc3)nc3c2c(=O)n(C)c(=O)n3C)c1,x,-11.7%,i
O=C(CSc1nc(-c2ccccc2)nc2cc(=O)[nH]n12)Nc1ccccc1,6.0,-3.8%,i
Fc1ccc(-n2ncc3c(Nc4ccc5c(c4)OCCO5)ncnc32)cc1,91.8*,u,i
SMILES,DRV1 agonist,UDG counterscr,AID inhibitor
COc1ccc2[nH]cc(CCNC(=O)Nc3cc(C)cc(C)c3)c2c1,17.6,u,u
COc1ccc(-c2nc3cccc(C)n3c2Nc2ccc3c(c2)OCCO3)cc1,x,4.3%,i
CNCC[C@H](Oc1cccc2ccccc12)c1cccs1,99.1*,x,x
CCOc1ccccc1OCCCn1c(-c2ccc(Cl)cc2)nc2ccccc2c1=O,-10.2,-5.3%,i
O=C(NCC1CCCO1)c1c[nH]c2ccc(S(=O)(=O)Nc3ccc(F)cc3F)cc2c1=O (configuration not stated),-1.2,-12.2%[57.5 µM],i
COc1ccccc1CNC(=O)Cn1c(=O)oc2cc(S(=O)(=O)N3CCC(C)CC3)ccc21,77.5*,u,i
Oc1ccc(NCc2ccccc2OCc2ccccc2)cc1,-84.8,79.4µM*,31.6µM*
CC(=O)Nc1ccc(C)cc1-c1nnc(SCC(=O)Nc2cc(Cl)ccc2Cl)[nH]c1=O,x,-1.0%,i
CC(Nc1ncnc2c1cnn2-c1cccc(Cl)c1)c1ccccc1 (configuration not stated),91.4*,-15.5%,u
CCc1ccc(NC(=O)CN(c2cc(C)cc(C)c2)S(=O)(=O)c2c(C)[nH]c(=O)[nH]c2=O)cc1,76.5*,4.3%[57.5 µM],i
Cc1cc(C)n(-c2nc3ccccc3nc2N2CCN(C(=O)c3ccccc3)CC2)n1,x,11.7%,i
COc1ccc(C(=O)Nc2ccc(C3(C)CC=NO3)cc2)cc1 (configuration not stated),x,8.8%,i
COc1ccc2c(CNCCc3ccco3)c(C(=O)O)n(Cc3ccc(C)cc3)c2c1,89.4*,2.5%,i
CCCCn1nc(C(=O)Nc2ccccc2)c2ccccc2c1=O,x,-2.6%,i
CCc1cccc(NC(c2nnc(-c3ccccc3)o2)c2ccc(F)cc2Cl)c1 (configuration not stated),-46.7,79.4µM*,u
CCOC(=O)CSc1nc(-c2ccc(OCC)cc2)cc(C(F)(F)F)c1C#N,-13.6,1.3%,i
CC(=O)Nc1ccc(NC(=O)c2cc(S(=O)(=O)N3CCOCC3)c(Cl)cc2Cl)cc1,x,67.0%,i
CSc1ccc(CNC(=O)Cn2ccc3cc(S(=O)(=O)N4CCCC4)ccc32)cc1,20.3,u,i
Cc1ccc(-c2cc(C(F)(F)F)on2)cc1S(=O)(=O)NCc1ccc(F)cc1,x,-15.9%,i
O=C(c1ccc(F)cc1)C1CCN(CCn2c(=O)[nH]c3ccccc3c2=O)CC1,82.3*!,0.1%,i
Cc1nc2c(C(=O)NCCc3ccccc3)c[nH]n2c(=O)c1Cc1ccc(F)cc1Cl,39.9,-7.3%,i
COc1ccc2[nH]cc(CCNC(=O)Nc3ccccc3)c2c1,66.8*,-1.9%[57.5 µM],i
COc1ccc(OC)c(C2C(C(=O)Nc3ccccc3OC)=C(C)Nc3c(C(=O)Nc4ccc(F)cc4)cnn32)c1 (configuration not stated),-22.5,-15.1%,17.8µM*
CCOc1ccc(NC(=O)C2CC(=O)NC(=Nc3ccc(Cl)c(Cl)c3)S2)cc1 (configuration not stated),-25.2,-3.9%,i
CSc1nn(Cc2cccc(F)c2)c(N(C(C)=O)C(C)=O)c1S(=O)(=O)c1ccccc1,83.3*,-17.0%,u
SMILES,DRV1 agonist,UDG counterscr,AID inhibitor
CN(CC(=O)Nc1ccc(F)cc1)Cc1nc2ccccc2c(=O)[nH]1,x,3.2%,i
O=C(CCCn1c(=O)[nH]c2ccsc2c1=O)N1CCN(c2cccc(C(F)(F)F)c2)CC1,91.5*,-3.7%,i
COc1ccc(C(=O)Nc2nc3nc(C)c(Cl)c(=O)n3[nH]2)cc1,5.3,-5.1%,i
CCCn1ccc2c(OCC(=O)NCc3ccc(C)cc3)cccc2c1=O,u,5.6%,i
COc1ccccc1Nc1nn2c(=O)c3ccc(C(=O)NCCCOC(C)C)cc3nc2s1,11.7,3.3%,i
COC(=O)c1sc(N2C(=O)C(=O)/C(=C(/O)c3ccc(C)c(F)c3)C2c2ccccc2F)nc1C (configuration not stated),x,-4.9%,79.4µM*
COc1ccc(OC)c(C(C)NC(=O)CCc2ncc(-c3ccc(F)cc3)o2)c1 (configuration not stated),x,-6.2%,i
CC(=O)NCCNC(=O)CCCn1c(=O)[nH]c2ccsc2c1=O,-16.3,-0.1%,i
Cc1nc(-c2ccc(F)cc2)sc1CCNC(=O)c1cccs1,8.0,79.4µM*,u
CC(NC(=O)NCC1CCCC1)C(=O)NC(C)(C)C (configuration not stated),x,-0.2%,i
Cc1c(C(=O)Nc2ccccc2)sc(N)c1C#N,x,-8.1%,i
O=C(Nc1ccc(Br)cc1)N1CCSc2ccccc21,x,-7.2%,i
